Results: PubChem BioAssay AID485346 (Sanford-Burnham Center for Chemical Genomics, 2010)
Hit rate of the full screen: of about 330,000 compounds, about 10,000 (3%) were called active. The list comes from a sample in which actives are over-represented; it also holds similar structures and randomly drawn compounds. Values without a mark were called inactive.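 The calls were made as follows: active = inhibition of at least 50% at 8 µM in the primary screen; inactive = the rest.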

Molecular target: Protein Mdm4 (Homo sapiens) + E3 ubiquitin-protein ligase Mdm2 (Homo sapiens) (UniProt O15151+Q00987)
Sequence (O15151 whole entry, looked up): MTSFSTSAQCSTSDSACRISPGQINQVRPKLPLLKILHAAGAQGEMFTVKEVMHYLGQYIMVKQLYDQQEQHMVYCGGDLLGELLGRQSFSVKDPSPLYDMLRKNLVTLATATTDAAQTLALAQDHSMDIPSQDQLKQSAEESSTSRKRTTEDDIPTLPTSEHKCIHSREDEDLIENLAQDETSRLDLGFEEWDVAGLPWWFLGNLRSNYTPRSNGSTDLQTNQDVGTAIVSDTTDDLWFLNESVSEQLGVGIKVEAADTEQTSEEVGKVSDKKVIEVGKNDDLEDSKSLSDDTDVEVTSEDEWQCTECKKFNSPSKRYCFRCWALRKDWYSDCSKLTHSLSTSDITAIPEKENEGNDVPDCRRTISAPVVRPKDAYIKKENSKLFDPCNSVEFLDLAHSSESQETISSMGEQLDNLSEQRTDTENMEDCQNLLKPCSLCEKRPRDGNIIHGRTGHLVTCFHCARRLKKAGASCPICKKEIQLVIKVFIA
Sequence (Q00987 whole entry, looked up): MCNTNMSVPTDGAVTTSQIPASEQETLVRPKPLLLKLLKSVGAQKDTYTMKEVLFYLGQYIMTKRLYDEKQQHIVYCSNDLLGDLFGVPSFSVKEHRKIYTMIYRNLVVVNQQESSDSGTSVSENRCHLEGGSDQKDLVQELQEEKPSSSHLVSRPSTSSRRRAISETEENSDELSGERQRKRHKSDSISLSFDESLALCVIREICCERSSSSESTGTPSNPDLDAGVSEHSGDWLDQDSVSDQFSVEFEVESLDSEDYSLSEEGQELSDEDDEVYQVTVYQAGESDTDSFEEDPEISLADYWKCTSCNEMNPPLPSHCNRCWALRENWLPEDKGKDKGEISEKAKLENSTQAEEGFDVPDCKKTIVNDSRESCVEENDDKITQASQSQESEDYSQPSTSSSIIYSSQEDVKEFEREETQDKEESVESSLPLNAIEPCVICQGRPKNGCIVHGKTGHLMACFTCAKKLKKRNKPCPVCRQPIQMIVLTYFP
Test: inhibitors of human Mdm2-MdmX association, primary screen, cell-based, luminescence, split luciferase, SaOS-2, uHTS (AID 485346)
Conditions: SaOS-2 split-luciferase Mdm2/MdmX complementation, at 8 µM, hits give high values

Row | SMILES | inhibition
1 | CCN(CC(=O)NC(C)C)C(=O)c1cc(S(=O)(=O)N2CCCCC2)ccc1N1CCCCC1 | 2.7%
2 | O=[N+]([O-])c1ccc(Oc2ccc(F)cc2Br)c2ccncc12 | 78% (active)
3 | COC(=O)c1ccc(C2CC(=O)Nc3cc(OC)c(OC)cc32)cc1 (stereo not drawn) | 7.38%
4 | Cc1ccc(C(=O)NNC(=O)c2cc3cc4ccccc4nc3s2)cc1 | 55.3% (active)
5 | COc1ccc(N=Cc2c(O)[nH]c3ccccc23)cc1OC | 61.3% (active)
6 | Cc1ccc(CNC(=O)C2CCN(S(=O)(=O)c3ccc4nc5c(c(C(=O)O)c4c3)CC(C)CC5)CC2)cc1 (stereo not drawn) | 6.94%
7 | COc1cc(OC)c(OC)cc1/C=N/Nc1ncnc2c1[nH]c1ccc(C)cc12 | 78.4% (active)
8 | Cc1ccsc1/C=N/Nc1ccc(Cl)nn1 | -10.7%
9 | COc1ccc(NC(=O)CS(=O)(=O)c2ccccc2)cc1 | -16.7%
10 | COc1cc(OC)c2ccc(=O)oc2c1C(CCN1CCN(c2ccccc2)CC1)c1ccc2c(c1)OCO2 (stereo not drawn) | 42.4%
11 | CC(C)Oc1ccc(CCC(=O)NNC(=S)NCc2ccccc2)cc1 | -12.8%
12 | O=C1Nc2ccc([N+](=O)[O-])cc2C1=Nc1cccc(CO)c1 | 30.4%
13 | C/C(=N/Nc1ccc(Cl)cc1)c1cnnc(-c2ccccc2)n1 | -8.35%
14 | O=C(NC1(C(F)(F)F)NC(=O)N(Cc2cccnc2)C1=O)c1ccccc1Cl (stereo not drawn) | 1.79%
15 | Cc1ccc(-c2nn(C(C)(C)C)c3ncnc(N)c23)cc1 | 79% (active)
16 | Cc1nonc1C1CCCN1Cc1nc(-c2ccc(F)cc2F)oc1C (stereo not drawn) | 29.7%
17 | COc1ccc(C(=O)Nc2ncc3c(n2)-c2ccccc2CC3)cc1 | 22.2%
18 | COc1ccc(NC(=O)C(=O)NCC(=O)Nc2cccc(C(F)(F)F)c2)cc1 | 12.2%
19 | O=S(=O)(c1cccs1)N1CCN(CCOc2ccccc2)CC1 | 14.3%
20 | O=C(CSc1nc2ccccc2[nH]1)Nc1nc(-c2ccccc2)c(-c2ccccc2)o1 | 13.9%

Row | SMILES | inhibition
21 | NS(=O)(=O)c1ccc(CCNC(=O)CN2C(=O)c3ccccc3S2(=O)=O)cc1 | 27.9%
22 | CN(c1ccc2nc3ccccc3c(=O)n2n1)C1CCCCC1 | 90.5% (active)
23 | CCCCN1CCNC1=S | 27%
24 | Nc1cc(N2CCCCCC2)c2nonc2c1[N+](=O)[O-] | 25.5%
25 | O=C(CCc1ccccc1)Nc1ccc(NC(=O)C2CCCCC2)nc1 | 11%
26 | Brc1ccc(C2CC(c3ccccc3)=Nc3ccccc3N2)cc1 (stereo not drawn) | -130%
27 | N#CC1(NC(=O)COC(=O)CSc2ccc(F)cc2)CCCCC1 | 6.22%
28 | COc1ccccc1-n1nnnc1SCC(=O)NC(=O)Cc1ccccc1 | -11.3%
29 | Cc1cc(C(=O)Cn2cnc3cc([N+](=O)[O-])ccc3c2=O)c(C)n1CC1CCCO1 (stereo not drawn) | -7.26%
30 | C/C(=N\N(C)C)c1ccc(OCCOc2ccc([N+](=O)[O-])cc2)cc1 | -8.83%
31 | COCCCNC(=S)N(CCN(C)C)Cc1cc2cc3c(cc2[nH]c1=O)OCCO3 | -4.07%
32 | CCCCn1c(N)c(N(CCC(C)C)C(=O)COC(=O)c2ccc(CC)cc2)c(=O)[nH]c1=O | 5.72%
33 | COc1ccc(NC(=O)CN(C)C(=O)/C=C/c2cn(Cc3ccccc3)nc2-c2cccnc2)cc1 | 9.31%
34 | OC(COc1ccc(F)cc1Cl)CN1CCc2ccccc2C1 (stereo not drawn) | -9.27%
35 | O=C(Nc1nonc1-c1ccc(Cl)cc1)c1ccco1 | 3.32%
36 | COc1ccccc1C(=O)NC(=O)COC(=O)C1CC1 | -22.8%
37 | CCc1nc(C)cn1S(=O)(=O)c1cc([N+](=O)[O-])ccc1Cl | 66.2% (active)
38 | Oc1ccc(N=Nc2nccs2)c(O)c1 | 53.8% (active)
39 | O=C(CCl)NNc1nc(-c2ccccc2)c2cc(Cl)ccc2n1 | 19.7%
40 | O=C(COc1ccccc1O)NC1CCCC1 | 7.91%

Row | SMILES | inhibition
41 | CCOC(=O)C1=C(NC(=S)NC(=O)c2ccccc2)c2ccccc2CC1(C)C | 51.4% (active)
42 | Cc1ccc(C)c(N2CCN(C(=O)CCc3nc(-c4cccc(C(F)(F)F)c4)no3)CC2)c1 | -17.8%
43 | N=c1c2c(-c3ccccc3)c(-c3ccccc3)n(Cc3ccccc3)c2ncn1CCCO | 57.2% (active)
44 | CN(C)CCCN(C(=O)c1ccc(S(=O)(=O)N2CCCc3ccccc32)cc1)c1nc2ccc(F)cc2s1 | 76% (active)
45 | COc1ccc(NC(=O)CN(C)CC(=O)Nc2cccc(C(F)(F)F)c2)cc1 | 14.9%
46 | CC(Oc1ccc(F)cc1)C(=O)Nc1cc(S(=O)(=O)N2CCOCC2)ccc1N1CCN(C)CC1 (stereo not drawn) | 13.7%
47 | CCN1C(=O)/C(=C\N2CCOCC2)SC1=S | 7.76%
48 | Cc1ccc(NC(=O)CSc2cccc3cccnc23)c(C)c1 | 28.1%
49 | CCOc1ccccc1Nc1ccc2nonc2c1[N+](=O)[O-] | 9.13%
50 | CS(=O)(=O)N(CC(O)Cn1c2ccccc2c2ccccc21)c1cccc2ccccc12 (stereo not drawn) | 64.1% (active)
51 | Cc1ccc(NN=Nc2nc3c([nH]2)c(=O)n(C)c(=O)n3C)cc1 | -16.4%
52 | Cc1nn(CCOc2ccc(Br)cc2)c(C)c1[N+](=O)[O-] | 18.2%
53 | CCOCCCNC(=S)N1CCC(NC(=O)C2CCCCC2)CC1 | 15.2%
54 | COc1ccccc1C(=O)COC(=O)CSCC(=O)Nc1cc(C)on1 | 9.62%
55 | COc1ccc(C2CC(c3cccs3)=NN2c2ccc(F)cc2)cc1OC (stereo not drawn) | -3.01%
56 | COC(=O)c1sccc1NC(=O)COc1ccc(Cl)cc1 | -7.02%
57 | CCS(=O)(=O)c1ccc(C(=O)NC)c(Cl)c1Cl | 13.4%
58 | NS(=O)(=O)c1cccc(NC(=O)COC(=O)c2cc([N+](=O)[O-])ccc2N2CCCC2)c1 | 17.6%
